Where “and” joins values, the source holds several entries; their conditions need not be identical. Equal values may be shown once. About 3,000 (1%) of roughly 290,000 compounds were called active. The entries come from a sample that favours actives as a whole. Unmarked numbers belong to inactive results. Rule as the data show it: active = inhibition mostly above about 36% (no sharp cut-off); inactive = mostly below about 34%.
experiment: NOD1 signaling inhibitors, primary screen, cell-based, luminescence, uHTS (AID 1578); conditions: NOD1-driven NF-kB luciferase reporter cells, at 4 µM, active compounds read high;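 also: HEK-293T reporter cells stimulated with the NOD1 agonist gamma-tri-DAP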

Row | SMILES | inhibition
1 | COC(=O)c1c(C)n(Cc2ccccc2)c2ccc(O)cc12 | 19.6%
2 | CC(C)c1ccc(N2C(=O)NC(=O)/C(=C/C=C/c3ccco3)C2=O)cc1 | 56.9%
3 | COc1ccccc1[As](=O)(O)CC(O)COc1ccc(Cl)cc1Cl (centres undefined) | -11%
4 | O=C(NCc1ccccc1)c1cccn(Cc2ccccc2)c1=O | 2.3%
5 | C[C@H]1CCCC(=O)CCCCCc2cc(O)cc(O)c2C(=O)O1 | 10.7%
6 | Clc1cccc(Cl)c1C1N2CCCN12 (centres undefined) | 8.1%
7 | O=c1cccc2n1CC1CC2CN(Cc2cccc(Cl)c2Cl)C1 (centres undefined) | 63.8% (active)
8 | CN(C)C(=O)Oc1ccc2c(c1)O/C(=C\c1cccc([N+](=O)[O-])c1)C2=O | -9.1%
9 | COCc1cc(OC(=O)N(C)C)nc2c1c(C)nn2C | -6.7%
10 | O=c1[nH]c(=S)n(C2CC2)c(O)c1C=NCC1CCCO1 (centres undefined) | -13.4%
11 | O=C(NC1(C(F)(F)F)Oc2ccc(Cl)cc2O1)N1CCC2(CC1)OCCO2 (centres undefined) | 5%
12 | O=C(Cc1ccccc1)N1CCN(Cc2cccc(Br)c2)CC1 | 0.2%
13 | COc1ccc(S(=O)(=O)NC(CC(=O)N2CCC3(CC2)OCCO3)C(C)C)cc1 (centres undefined) | -3.9%
14 | O=C(C1CCCN(S(=O)(=O)c2cccc3nsnc23)C1)N1CCC2(CC1)OCCO2 (centres undefined) | -9.3%
15 | COc1cccc(C(=O)C2CN(C)CC2c2ccc(Cl)cc2)c1 (centres undefined) | -33.4%
16 | O=C(COc1ccccc1)NCCc1cnc[nH]1 | 3.5%
17 | CCOC(=O)Cc1csc(NC(=O)c2c(O)c3ccccc3n(CCC(C)C)c2=O)n1 | -27.7%
18 | C=C(CC1CC(O)[C@]2(C)OC3CC4OC5C[C@]6(C)O[C@]7(C)CCC8OC9C[C@]%10(C)OC%11C(C)=CC(=O)OC%11CC%10OC9C[C@@H](C)C8OC7CC6O[C@]5(C)C/C=C\C4OC3CC2O1)C(=O)O (some centres undefined) | -18.2%
19 | CC1(C)C[C@H]2C=C(C=O)[C@]3(C=O)C[C@]3(C)[C@H]2C1 | 106% (active)
20 | c1ccc2c(c1)CNc1ccccc1O2 | -9%
21 | CN1CC(C(=O)c2ccc(Cl)cc2)C(c2ccccc2F)C1 (centres undefined) | -15.7%
22 | Cn1cnnc1Sc1cc(N2CCNCC2)ccc1[N+](=O)[O-] | -17.2%
23 | Cc1nn(Cc2ccccc2Cl)c(Cl)c1C(=O)OCC(=O)NCc1ccco1 | 2.8%
24 | O=C1NC(=O)N(CCc2ccc(F)cc2)C(=O)/C1=C/C=C/c1ccccc1 | 42.2% (active)
25 | CCNC(=O)[C@H]1O[C@@H](n2cnc3c(N)ncnc32)[C@H](O)[C@@H]1O | -5.6%
26 | O=C(CCc1ccc(O)cc1)N1C[C@H]2C[C@@H](C1)c1cccc(=O)n1C2 | 9.1%
27 | C[C@H]1O[C@@H](OC2CC[C@]3(C=O)[C@H]4CC[C@]5(C)[C@@H](C6=CC(=O)OC6)CC[C@]5(O)[C@@H]4CC[C@]3(O)C2)CC2OC(C)(C)OC21 (some centres undefined) | 89.2% (active)

Row | SMILES | inhibition
28 | COc1ccc(OC)c(NP(=O)(Oc2ccccc2)Oc2ccccc2)c1 | -6.6%
29 | Nc1ccccc1-[n+]1c(-c2ccccc2)cc(-c2ccccc2)cc1-c1ccccc1 | -5.4%
30 | Fc1cccc(CN2CCN(c3ccc(Cl)cc3)CC2)c1 | -10.4%
31 | CC(C)c1ccc(N2C(=O)NC(=O)/C(=C\C=C\c3ccco3)C2=O)cc1 | 78.9% (active)
32 | COc1ccc(CCN(C)Cc2ccc(F)cc2F)cc1OC | -4.5%
33 | O=c1cccc2n1CC1CC2CN(Cc2c(F)cccc2Cl)C1 (centres undefined) | -7.2%
34 | COc1ccccc1NC(=O)N1C[C@@H]2C[C@@H](C1)c1cccc(=O)n1C2 | -34.3%
35 | O=C(Nc1ccc(C(F)(F)F)cc1)c1cccn(Cc2ccc3c(c2)OC(F)(F)O3)c1=O | 59.7% (active)
36 | COc1ccc(CNCCc2c(C)[nH]c3ccc(OC(F)(F)F)cc23)c(OC)c1 | 5.5%
37 | CC(C)Oc1ccc(CCN)cc1Cl | -19.6%
38 | O=C(Nc1ccccc1)c1cccn(Cc2ccccc2)c1=O | 23%
39 | COc1ccc(CCC(=O)N2C[C@H]3C[C@@H](C2)c2cccc(=O)n2C3)cc1 | 53.1% (active)
40 | CN1CCN(/N=C/c2c[nH]c3ccccc23)CC1 | -2.1%
41 | Cc1cccc(N2C(=O)NC(=O)C3(Cc4cc(C)ccc4N(C)C3)C2=O)c1 (centres undefined) | 11%
42 | COc1cc(CC2C(=O)N(C)C(=O)N(C)C2=O)ccc1OCc1ccccc1 | -15.9%
43 | O=[N+]([O-])c1ccc(NC2CCCC2)c2ccncc12 | 40.7%
44 | CCOc1ccc(-n2c(O)c(N=Nc3ccc([N+](=O)[O-])cc3)c(=O)[nH]c2=O)cc1 | -17.8%
45 | O=C(Cn1nc(-c2ccc(Cl)cc2)ccc1=O)N1CCC2(CC1)OCCO2 | -21%
46 | Cc1ccc(N2C(=O)NC(=O)/C(=C\C=C\c3ccco3)C2=O)cc1C | 48.7%
47 | CC(C)(C)C(=O)c1cn(CC(=O)NCc2ccco2)c2ccccc12 | -39.1%
48 | CC12CC[C@H]3[C@@H](CCC4(O)C[C@H](O)CCC34/C=N/NC(=O)c3ccccc3O)C1(O)CCC2C1=CC(=O)OC1 (some centres undefined) | 4.5%
49 | C=C(C=O)C[C@@H]1C[C@H](O)C2OC3C[C@]4(C)OC5/C=C\CC6OC7C(CC=CCC6OC5CCCC4OC3CC2O1)OC1CC2OC3CC(=O)OC3C[C@@H](C)C[C@@]2(C)OC1C[C@@H]7C (some centres undefined) | 76% (active)
50 | NC(=S)c1cn(C2OC(CO)C(O)C2O)c2ncnc(N)c12 (centres undefined) | 104% (active)
51 | C=C(CO)CC1CC(O)[C@]2(C)OC3CC4OC5C[C@]6(C)O[C@]7(C)CCC8OC9C[C@]%10(C)OC%11C(C)=CC(=O)OC%11CC%10OC9C[C@@H](C)C8OC7CC6O[C@]5(C)C/C=C\C4OC3CC2O1 (some centres undefined) | -6.2%
52 | Cc1c(C=O)c2ccccc2n1Cc1ccccc1F | 5%
53 | c1ccc(-c2cc(-c3ccccc3)[n+](-c3ccccc3)c(-c3ccccc3)c2)cc1 | 65.7% (active)
54 | COc1cccc(NP(=O)(Oc2ccccc2)Oc2ccccc2)c1 | -28.2%

Row | SMILES | inhibition
55 | Cc1ccsc1C(=O)C1CCCN(Cc2cnc(N3CCOCC3)s2)C1 (centres undefined) | 46.6% (active)
56 | O=C(Nc1cccc(C(F)(F)F)c1)c1cccn(Cc2ccc3c(c2)OC(F)(F)O3)c1=O | 35.6%
57 | CCOc1nc(NC(C)C)nc(N2CC3CC(C2)c2cccc(=O)n2C3)n1 (centres undefined) | -38.6%
58 | CC1CCC[C@H](O)CCCCCc2cc(O)cc(O)c2C(=O)O1 (some centres undefined) | -20.3% and 0.8%
59 | CC12CC[C@H]3[C@@H](CCC4(O)C[C@H](O)CCC34/C=N/NC(=O)Cc3ccccc3)C1(O)CCC2C1=CC(=O)OC1 (some centres undefined) | -7%
60 | O=[N+]([O-])c1ccc(N2CCCNCC2)c2ncccc12 | -0.2%
61 | O=[N+]([O-])c1ccc(NCc2ccc(Cl)cc2)c2ccncc12 | 37% (active)
62 | O=C(Nc1cccc(Cl)c1)c1c(O)c2c(n(Cc3ccccc3)c1=O)CCCC2 | -38.5%
63 | CN1CCC2(O)OCCCC2C1 (centres undefined) | 4.3%
64 | Cc1ccsc1C(=O)C1CCCN(Cc2cnc(N(C)C)s2)C1 (centres undefined) | -26.4%
65 | COC(=O)c1ccccc1NC(=O)N1C[C@@H]2C[C@@H](C1)c1cccc(=O)n1C2 | -15.8%
66 | O=C1NC(=O)N(CCc2ccc(F)cc2)C(=O)/C1=C/c1ccco1 | 10.2%
67 | CC12CC[C@H]3[C@@H](CCC4(O)C[C@H](O)CCC34/C=N/NC(=O)c3ccccc3F)C1(O)CCC2C1=CC(=O)OC1 (some centres undefined) | -9.8%
68 | O=P(Nc1ccccc1)(Nc1ccccc1)Oc1ccccc1 | -0.3%
69 | CCCCn1c(O)c(C(C)=NCCCn2ccnc2)c(=O)[nH]c1=O | -5.8%
70 | COc1ccc(C(=O)N/N=C/C23CC[C@@H](O)CC2(O)CC[C@@H]2[C@@H]3CCC3(C)C(C4=CC(=O)OC4)CCC23O)cc1 (some centres undefined) | 12.5%
71 | Cc1ncc(CN2CCCC(C(=O)c3sccc3C)C2)s1 (centres undefined) | -24.9%
72 | O=C1CC(c2ccccc2)CC(O)=C1C=NCCN1CCN(C(=O)Cc2ccccc2)CC1 (centres undefined) | 8.5%
73 | Cc1ccsc1C(=O)C1CCCN(Cc2cnc(N3CCCC3)s2)C1 (centres undefined) | 11.2%
74 | O=C(CN1CC(c2ccccc2)CC1=O)Nc1ccc(F)cc1 (centres undefined) | -14.5%
75 | O=C1NC(=O)N(CCc2ccc(F)cc2)C(=O)/C1=C/c1cccs1 | 12.9%
76 | COc1cc(C(=O)N/N=C/C23CC[C@@H](O)CC2(O)CC[C@@H]2[C@@H]3CCC3(C)C(C4=CC(=O)OC4)CCC23O)ccc1O (some centres undefined) | -5.4%
77 | CCCCCn1c(=O)c(C(=O)NCc2ccncc2)c(O)c2ccccc21 | 21.6%
78 | C=CCn1c(O)c(/C(C)=N/N2CCCCCC2)c(=O)[nH]c1=O | -6.9%
79 | Cc1ccsc1C(=O)C1CCCN(Cc2sc(N(C)C)nc2Cl)C1 (centres undefined) | 60.9% (active)

From PubChem BioAssay AID1578 (Sanford-Burnham Center for Chemical Genomics, 2009)
